# Assay results taken from PubChem BioAssay (NCATS).
# “And” between values parts separate entries of the source, which are not always exact repeats. Equal entries are not always repeated. Results filed as inconclusive are left out. A number with no mark means an inactive call. Calls come from the whole dose curve; as a rule, active = well fitted inhibition curve with a large enough effect; inconclusive = small, poorly fitted or top-dose-only effect; inactive = flat fitted curve, though single readings scatter. Where a SMILES comes first, the peptide text is derived from it. [ ]: non-standard residue; d: D form. pGlu = O=C1CC[C@@H](C(=O)O)N1
# Test: Drug repurposing screens with cells derived from glioblastoma tumor samples (AID 1345199); note: nearly all actives have a fitted effect of over 40% in size
# Conditions: GBM patient neurospheres viability, ATP luminescence, 48 h; at 45.9 µM (top of the series); tumour line B
# In short: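 Primary testing used CD133+ neurospheres from four GBM patients, seven concentrations, 48 h exposure and ATP-based viability; confirmation added three slower-growing patient lines.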
# % is set by controls: 0 for no effect and ±100 for the full control effect.
row,SMILES,"activity, negative = cell killing"
1,NC(N)=O,-9.26%
2,CC(C)(C)CC(C)(C)c1cc(Cc2cc(C(C)(C)CC(C)(C)C)cc(-n3nc4ccccc4n3)c2O)c(O)c(-n2nc3ccccc3n2)c1,-3.94%
3,C[C@]12CC[C@@H]3c4ccc(O)cc4CC[C@H]3[C@@H]1CC[C@@H]2OP(=O)(O)O,-7.23%
4,O=[n+]1ccn([O-])c2ccccc21,-6.39%
5,CC1(C)[C@H]2CC[C@]1(C)[C@H](O)C2,-3.63%
6,C=C(C)C1CC=C(C)CC1 (stereo not given),-13.3%
7,CC(C)O,-6.9%
8,CCC(O)c1ccccc1 (stereo not given),-1.17%
9,CC(C)CCCCCCc1ccc(O)cc1,-21.6%
10,CC[C@@H]1/C=C(\C)C[C@H](C)C[C@H](OC)[C@H]2O[C@@](O)(C(=O)C(=O)N3CCCC[C@H]3C(=O)O[C@H](/C(C)=C/[C@@H]3CC[C@@H](Cl)[C@H](OC)C3)[C@H](C)[C@@H](O)CC1=O)[C@H](C)C[C@@H]2OC,-7.85%
11,OCC(O)CO,-10.1%
12,CCCCCCCCCCCCOCCCN,-9.11%
13,C[N+]1(C)[C@@H]2CC(OC(=O)C(O)(c3cccs3)c3cccs3)C[C@H]1[C@@H]1O[C@@H]12 (stereo not given in full),-12.3%
14,OCc1ccccc1,-6.55%
15,O=C(OCc1ccccc1)c1cccnc1,-17.7%
16,CC[C@@H](C)[C@H](N)C(=O)O,-5.93%
17,NCCN,-1.66%
18,C/C=C/C=C/C(=O)O,2.26%

row,SMILES,"activity, negative = cell killing"
1,CC1=CCC2CC1C2(C)C (stereo not given),-2.1%
2,CC[C@H](C)[C@H](NC(=O)[C@H](Cc1ccccc1)NC(=O)[C@H](C)NC(=O)[C@H](CC(=O)O)NC(=O)[C@H](CCCCN)NC(=O)[C@H](CO)NC(=O)[C@@H]1CCCN1C(=O)[C@@H]1CCC(=O)N1)C(=O)NCC(=O)N[C@@H](CC(C)C)C(=O)N[C@@H](CCSC)C(N)=O ([pGlu]PSKDAFIGLM-NH2),-11.4%
3,O=C(O)/C=C/c1ccccc1,-13.6%
4,CC(C)[C@@H]1CC[C@@H](C)C[C@H]1O,-7.27%
5,CO/N=C(\C(=O)N[C@@H]1C(=O)N2C(C(=O)O)=CCS[C@H]12)c1csc(N)n1,-10.9%
6,CCCc1nc(C(C)(C)O)c(C(=O)OCc2oc(=O)oc2C)n1Cc1ccc(-c2ccccc2-c2nn[nH]n2)cc1,-17.3%
7,CC(C)C[C@H](NC(=O)[C@@H](COC(C)(C)C)NC(=O)[C@H](Cc1ccc(O)cc1)NC(=O)[C@H](CO)NC(=O)[C@H](Cc1c[nH]c2ccccc12)NC(=O)[C@H](Cc1cnc[nH]1)NC(=O)[C@@H]1CCC(=O)N1)C(=O)N[C@@H](CCCN=C(N)N)C(=O)N1CCC[C@H]1C(=O)NNC(N)=O,-16.4% and -7.35%
8,COC(=O)c1ccccc1O,-5.99%
9,O=C(NCCNCC(O)COc1ccc(O)cc1)N1CCOCC1 (stereo not given),-5.84%
10,C[C@H](CCC(=O)O)[C@H]1CC[C@H]2[C@@H]3CC[C@@H]4C[C@H](O)CC[C@]4(C)[C@H]3C[C@H](O)[C@]12C,-4.54%
11,O=C(O)CN(CC(=O)O)CC1=CC2C(=CC1=O)Oc1cc(O)c(CN(CC(=O)O)CC(=O)O)cc1C21OC(=O)c2ccccc21 (stereo not given),-10.9%
12,CCCCCCOC(=O)c1cccnc1,14.4%
13,C[C@H](N)C(=O)N[C@@H](C)P(=O)(O)O,-6.14%
14,O=C(O)c1ccc(NC2OC[C@@H](O)[C@H](O)[C@H]2O)cc1 (stereo not given in full),-2.93%
15,Nc1nccs1,-17.5%
16,c1ccc2ccccc2c1,-9.97%
17,OCl,-3.7%

# Same assay, conditions: GBM patient neurospheres viability, ATP luminescence, 48 h; at 45.9 µM (top of the series); tumour line D
row,SMILES,"activity, negative = cell killing"
1,NC(N)=O,-11.1%
2,CC(C)(C)CC(C)(C)c1cc(Cc2cc(C(C)(C)CC(C)(C)C)cc(-n3nc4ccccc4n3)c2O)c(O)c(-n2nc3ccccc3n2)c1,-1.11%
3,C[C@]12CC[C@@H]3c4ccc(O)cc4CC[C@H]3[C@@H]1CC[C@@H]2OP(=O)(O)O,-13%
4,O=[n+]1ccn([O-])c2ccccc21,-13.6%
5,CC1(C)[C@H]2CC[C@]1(C)[C@H](O)C2,-3.69%
6,C=C(C)C1CC=C(C)CC1 (stereo not given),-4.33%
7,CC(C)O,-24.5%
8,CCC(O)c1ccccc1 (stereo not given),0.662%
9,CC(C)CCCCCCc1ccc(O)cc1,-27.3%
10,CC[C@@H]1/C=C(\C)C[C@H](C)C[C@H](OC)[C@H]2O[C@@](O)(C(=O)C(=O)N3CCCC[C@H]3C(=O)O[C@H](/C(C)=C/[C@@H]3CC[C@@H](Cl)[C@H](OC)C3)[C@H](C)[C@@H](O)CC1=O)[C@H](C)C[C@@H]2OC,-16.3%
11,OCC(O)CO,-10.7%
12,CCCCCCCCCCCCOCCCN,2.93%
13,C[N+]1(C)[C@@H]2CC(OC(=O)C(O)(c3cccs3)c3cccs3)C[C@H]1[C@@H]1O[C@@H]12 (stereo not given in full),0.442%
14,OCc1ccccc1,18%
15,O=C(OCc1ccccc1)c1cccnc1,-1.76%
16,CC[C@@H](C)[C@H](N)C(=O)O,-17.3%
17,NCCN,-17.5%
18,C/C=C/C=C/C(=O)O,-15.1%

row,SMILES,"activity, negative = cell killing"
1,CC1=CCC2CC1C2(C)C (stereo not given),2.05%
2,CC[C@H](C)[C@H](NC(=O)[C@H](Cc1ccccc1)NC(=O)[C@H](C)NC(=O)[C@H](CC(=O)O)NC(=O)[C@H](CCCCN)NC(=O)[C@H](CO)NC(=O)[C@@H]1CCCN1C(=O)[C@@H]1CCC(=O)N1)C(=O)NCC(=O)N[C@@H](CC(C)C)C(=O)N[C@@H](CCSC)C(N)=O ([pGlu]PSKDAFIGLM-NH2),13.8%
3,O=C(O)/C=C/c1ccccc1,12.4%
4,CC(C)[C@@H]1CC[C@@H](C)C[C@H]1O,3.66%
5,CO/N=C(\C(=O)N[C@@H]1C(=O)N2C(C(=O)O)=CCS[C@H]12)c1csc(N)n1,-17.7%
6,CCCc1nc(C(C)(C)O)c(C(=O)OCc2oc(=O)oc2C)n1Cc1ccc(-c2ccccc2-c2nn[nH]n2)cc1,-13.8%
7,CC(C)C[C@H](NC(=O)[C@@H](COC(C)(C)C)NC(=O)[C@H](Cc1ccc(O)cc1)NC(=O)[C@H](CO)NC(=O)[C@H](Cc1c[nH]c2ccccc12)NC(=O)[C@H](Cc1cnc[nH]1)NC(=O)[C@@H]1CCC(=O)N1)C(=O)N[C@@H](CCCN=C(N)N)C(=O)N1CCC[C@H]1C(=O)NNC(N)=O,-27.1% and -14%
8,COC(=O)c1ccccc1O,-6.33%
9,O=C(NCCNCC(O)COc1ccc(O)cc1)N1CCOCC1 (stereo not given),-3.52%
10,C[C@H](CCC(=O)O)[C@H]1CC[C@H]2[C@@H]3CC[C@@H]4C[C@H](O)CC[C@]4(C)[C@H]3C[C@H](O)[C@]12C,7.18%
11,O=C(O)CN(CC(=O)O)CC1=CC2C(=CC1=O)Oc1cc(O)c(CN(CC(=O)O)CC(=O)O)cc1C21OC(=O)c2ccccc21 (stereo not given),-10.1%
12,CCCCCCOC(=O)c1cccnc1,7.42%
13,C[C@H](N)C(=O)N[C@@H](C)P(=O)(O)O,-11.2%
14,O=C(O)c1ccc(NC2OC[C@@H](O)[C@H](O)[C@H]2O)cc1 (stereo not given in full),0.684%
15,Nc1nccs1,-10.5%
16,c1ccc2ccccc2c1,9.45%
17,OCl,-8.71%
